Giardia kill = kills Giardia lamblia; Giardia lamblia trophozoite viability; activity change, % at 7.66 µM, hits read low; 0.15% of 340,000 active; AID 540267; in the data active = activity change below about -80%; inconclusive = between about -30% and that limit;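 note: parasites exposed to compound for two days anaerobically before the ATP read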
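Compounds were tested on trophozoites seeded at 100 cells/well and held 48 hrs at 37 deg C anaerobically. An ATP-based luminescent kit measured the remaining live cells.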
USP1-UAF1 inh = USP1/UAF1 (human) deubiquitinase inhibition | AID 743255 | recombinant USP1/UAF1, Ub-Rhodamine cleavage fluorescence | Potency, µM (doses to about 57.1 µM), without a hit: at the highest dose activity change, negative = inhibition, actives largely listed as inhibitors | 0.23% of 390,000 active | O94782; active = well fitted inhibition curve with a large enough effect; inconclusive = small, poorly fitted or top-dose-only effect; inactive = no such curve, though single readings can be large or run the other way; note: potency is the fitted concentration of half-maximal effect; nearly all actives have a fitted effect of over 60% in size
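USP1/UAF1 complex (1 nM) preincubated 15 min at room temperature with compound, then Ub-Rho substrate (150 nM final) added. Kinetic fluorescence at 480/540 nm over 6 reads at 60 s intervals; 50 mM HEPES pH 7.8, 0.5 mM EDTA, 0.1 mg/ml BSA, 1 mM TCEP, 0.01% Tween-20.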
Coupling enz = counter-screen for Giardia aldolase inhibitors: coupling enzyme system. AID 2472. coupling enzyme system counterscreen, AmpLite Red fluorescence. 0.67% of 290,000 active. activity change, negative = inhibition, % at 58.2 µM, hits read low; in the data active = activity change below about -30%
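Counterscreen lacking aldolase: glyceraldehyde-3-phosphate coupling-enzyme reagent preincubated 10 min at RT with compound (at 57.5 uM final), then substrate/coupling system with AmpLite Red added; fluorescence read at 525/598 nm after 20 min RT.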
KCNH2 3.1 block = blocks the human KCNH2 3.1 channel isoform; U2OS KCNH2 3.1, thallium flux FluxOr; stronger effect = lower value; activity change, % (tested at about 1.8 µM); 0.95% of 340,000 active; AID 720553;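 active = maximum activity change below -70%; inconclusive = maximum activity change from -70% to -50%; inactive = maximum activity change above -50%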;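 note: thallium influx rate constant from kinetic fluorescence after stimulation buffer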
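Channel expression came from 3.1 mutant virus (1.77 x 10^8 /mL) applied to suspended U2OS cells for 4 h. Flux was tracked with FluxOr dye plus Red40 quencher, and kinetic rate constants normalized to controls.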
KCNH2 WT inh = blocks the wildtype human KCNH2 potassium channel; U2OS, BacMam KCNH2, thallium flux FluxOr; stronger effect = lower value; activity change, % at 1.84 µM; 0.37% of 340,000 active; Q12809;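 active = maximum activity change below -70%; inconclusive = maximum activity change between -70% and -50%; inactive = maximum activity change above -50%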
Target sequence (Q12809 whole entry, looked up): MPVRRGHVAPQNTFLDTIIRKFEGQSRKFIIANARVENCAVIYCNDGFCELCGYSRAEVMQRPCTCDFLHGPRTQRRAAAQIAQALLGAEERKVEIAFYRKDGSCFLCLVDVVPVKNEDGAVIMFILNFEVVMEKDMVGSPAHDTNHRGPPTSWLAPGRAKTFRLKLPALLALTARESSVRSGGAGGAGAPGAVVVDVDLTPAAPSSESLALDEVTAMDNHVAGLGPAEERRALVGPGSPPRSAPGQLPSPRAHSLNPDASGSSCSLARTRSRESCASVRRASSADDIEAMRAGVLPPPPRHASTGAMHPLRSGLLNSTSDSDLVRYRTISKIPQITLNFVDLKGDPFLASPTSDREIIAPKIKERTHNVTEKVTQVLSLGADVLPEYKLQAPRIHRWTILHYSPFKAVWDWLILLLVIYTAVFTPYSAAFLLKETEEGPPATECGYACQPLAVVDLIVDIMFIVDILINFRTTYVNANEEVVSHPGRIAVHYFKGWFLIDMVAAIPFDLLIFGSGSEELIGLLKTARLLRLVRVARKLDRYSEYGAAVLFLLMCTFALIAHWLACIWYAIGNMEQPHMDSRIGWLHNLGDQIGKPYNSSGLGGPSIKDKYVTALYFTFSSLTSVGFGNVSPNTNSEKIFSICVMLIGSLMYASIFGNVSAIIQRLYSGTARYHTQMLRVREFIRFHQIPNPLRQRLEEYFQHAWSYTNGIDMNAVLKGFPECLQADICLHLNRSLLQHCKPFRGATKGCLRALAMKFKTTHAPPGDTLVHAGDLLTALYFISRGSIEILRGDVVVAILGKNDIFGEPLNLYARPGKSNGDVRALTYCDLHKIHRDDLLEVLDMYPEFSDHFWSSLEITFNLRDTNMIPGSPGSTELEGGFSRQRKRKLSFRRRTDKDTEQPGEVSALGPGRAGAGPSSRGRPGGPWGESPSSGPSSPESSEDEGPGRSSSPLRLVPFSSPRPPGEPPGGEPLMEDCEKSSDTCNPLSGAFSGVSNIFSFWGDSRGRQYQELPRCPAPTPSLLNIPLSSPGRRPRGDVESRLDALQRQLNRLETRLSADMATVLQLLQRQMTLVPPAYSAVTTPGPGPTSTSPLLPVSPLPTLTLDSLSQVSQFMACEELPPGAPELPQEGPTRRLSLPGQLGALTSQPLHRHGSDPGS
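U2OS cells transduced with wild-type KCNH2 virus are loaded with FluxOr dye for 45 min, and thallium flux is measured in kinetic reads before and after stimulation buffer. Rate constants are normalized to DMSO controls.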
Starred values were filed as active, the others as inactive; ? = inconclusive; . = no result given; ! = a repeat was not active. An excerpt weighted towards active compounds, which were near 1.7% of everything screened. % is set by controls: 0 for no effect and ±100 for the full control effect.

SMILES	Giardia kill	USP1-UAF1 inh	Coupling enz	KCNH2 3.1 block	KCNH2 WT inh
Cc1cccc(N2C(=O)c3cccc4cccc(c34)C2=O)c1	-7	-23%	-3	-11	4
COc1cccc(CNC(=O)c2ccc(OCC(=O)N3CCOCC3)c(OC)c2)c1	-2	-8%	.	-3	2
Clc1ccc2oc(-c3ccccc3)cc(=NCCCN3CCOCC3)c2c1	-87*	-12%	0	4	-7
N#C/C(=C\c1ccc(-c2ccccc2[N+](=O)[O-])o1)C(=O)N1CCOCC1	10	-1%	-13	-79*	0
O=C(O)c1c(Sc2ccccc2)c2cc(Cl)ccc2n1Cc1ccc(Cl)cc1	.	.	11	.	.
CCc1c(C)c2cc(Cl)c(O)c(CN(C)C)c2oc1=O	-25	-1%	0	-88*	-7
CCN1CC=C2C(C#N)=C(N)C(C#N)(C#N)C(CCc3ccccc3)C2C1 (configuration not stated)	-1	22µM*	-4	-5	3
CCCN(Cc1cccs1)C(=O)Nc1cc(C)cc(C)c1	.	-13%	.	.	.
COc1cccc(O)c1O	.	.	-33*	.	.
O=C(c1ccc(Cl)cc1)C1C2C(=O)N(c3ccccc3)C(=O)C2C2CCCN21 (configuration not stated)	-23	-7%	-1	-3	1
CCOC(=O)C1(CCCc2ccccc2)CCN(Cc2nccn2CC)CC1	6	0%	1	-93*	-13
COc1cc(CN2CCC(n3nccc3NC(=O)c3ccccc3OC)CC2)ccc1F	8	-7%	-3	-70*	-106*
O=C1C=C(C2CCCCC2)C(=O)c2ccccc21	-7	-27%	.	12	1
CCNc1nc(NCC)nc(N/N=C/c2ccc([N+](=O)[O-])o2)n1	-82*	-13%	-7	8	-5
Cc1cc2n(n1)CCCN2C(=O)Nc1ccccc1C(F)(F)F	.	-9%	.	.	.
COC(=O)c1cc(S(=O)(=O)NCC2CCN(Cc3ccccc3F)CC2)c[nH]1	-10	-9%	.	-118*	11
Cn1cnnc1SCC(=O)Nc1sc2c(c1C#N)CCCCC2	6	-22%	-42*	4	0
COc1ccc(C(=O)N2CCN(CCNC(=O)C(=O)Nc3ccc(Br)cc3)CC2)cc1	-2	-20%	-2	-105*	20
CC(=O)c1ccc(NC(=O)CC(c2cccs2)N2Cc3ccccc3C2=O)cc1 (configuration not stated)	.	-1%	.	.	.
O=C(CCc1ccc(S(=O)(=O)N2CCOCC2)cc1)N/N=C/c1ccc(O)c(O)c1O	5	-17%	-31*	3	-11
CC(C)(C)NC1=NCCNC(c2ccccc2)=C1	.	-14%	.	-2	-88*
O=C(NCCCn1ccnc1)/C(=C\c1cccs1)NC(=O)c1ccccc1	29	-8%	4	-45	6
COc1ccc(-c2noc(CCC(=O)NCCCN3CCC(Cc4ccccc4)CC3)n2)cc1	12	-9%	3	-103*	?
COc1ccc(CCNc2oc(COc3ccccc3)nc2C#N)cc1	5	-10%	-1	12	0
O=[N+]([O-])c1ccc(N/N=C/c2ccc(O)c(O)c2O)c(S(=O)(=O)N2CCOCC2)c1	-1	?	-59*	-10	2
SMILES	Giardia kill	USP1-UAF1 inh	Coupling enz	KCNH2 3.1 block	KCNH2 WT inh
CCOCCCn1c(SCC(=O)Nc2ccc(C(C)C)cc2)nc2c(sc3ccccc32)c1=O	.	-1%	.	.	.
CCC1C(=O)CC(c2ccc([N+](=O)[O-])cc2)NC1c1ccc([N+](=O)[O-])cc1 (configuration not stated)	0	-12%	-3	-79*	-14
CC(C)C[C@H]1CN=C(Nc2ccccc2)N1CCCC1CCCC1	7	6%	4	11	-92*
Cc1ccc(Cl)cc1NCc1nnc2n1CCCCC2	.	-18%	.	.	.
Cc1ccc([C@H]2N[C@]3(CCCN(Cc4cccn4C)C3=O)[C@H]3C(=O)N(Cc4ccccc4)C(=O)[C@@H]23)cc1	.	-32%	.	-31	-71*
COc1cc(C(C#N)N2CCCCC2)ccc1O (configuration not stated)	-2	-17%	-20	-4	-1
COc1ccc(-c2cc(C(=O)Oc3ccc(C)c(C)c3)c3ccccc3n2)cc1	.	-20%	.	.	.
CC1CN(C)C(C)C/C1=N\Oc1ccc([N+](=O)[O-])cc1 (configuration not stated)	11	-13%	4	-88*	-14
CNCC[C@@H](Oc1ccc(C(F)(F)F)cc1)c1ccccc1	1	-10%	.	-92*	.
COc1cc(C=NO)nc(-c2ccccn2)c1	-10	-12%	.	7	-4
CCc1ccc2c(c1)Sc1ccccc1CC2N1CCN(C)CC1 (configuration not stated)	6	-5%	.	-96*	?
O=C(N/N=C/c1c(O)ccc2ccccc12)c1cccnc1	3	-29%	0	4	16
O=C(COc1ccc2ccccc2c1)N1CCN(C(=O)c2ccco2)CC1	11	3%	2	-7	-1
O=C1C2=C(S[C@@H]3O[C@H](CO)[C@@H](O)[C@H](O)[C@H]3O2)C(=O)c2ccccc21	.	.	-40*	.	.
O=C(O)CCC(=O)N1CCc2cc(S(=O)(=O)N3CCN(c4ccc(F)cc4)CC3)ccc21	-1	-16%	17	-101*	-3
COC(=O)c1ccccc1N/C=C1\CCc2c(c(C)nn2-c2ccccn2)C1=O	4	?	-17	2	0
O=C(N/N=C/c1cccc([N+](=O)[O-])c1)c1ccccc1-n1cccc1	-3	-19%	-38*	0	-13
N#Cc1cc(-c2ccccc2)cnc1Sc1ccc(Cl)cc1	0	-19%	-2	-20	-5
CCC(=O)CC	.	.	0	.	.
Cc1cc(NC2=CC(=O)C(=O)c3ccccc32)no1	10	2.5µM*	.	-9	3
Cc1ccc2cc3cc(C(=O)N4CCN(c5ccccc5)CC4)oc3nc2c1	.	22%	.	.	.
Oc1ccc(NCc2ccccc2OCc2ccccc2Cl)cc1	.	32µM*	.	.	.
CCOC(=O)c1cnc2ccc(OCC)cc2c1NCc1cccnc1	5	-15%	-25	0	-5
COC(=O)CCCC1=CC2=CC(=O)C(C)(OC(=O)c3cccs3)C(=O)C2=CN1CCc1ccccn1 (configuration not stated)	-21	?	-31*!	37	-1
